Compound activity deposited in PubChem by National Center for Advancing Translational Sciences (NCATS).
MARV entry inh = Marburg virus entry inhibition | hit rate 1.8% among 300,000 | Potency, µM (series often up to 37.8 µM), for the others: at the highest dose activity change, negative = inhibition, actives largely listed as inhibitors | Marburg virus pseudotyped entry inhibition, cell reporter; calls by dose curve; tested in HEK293 cells; further: potency means the concentration at half of the fitted maximal effect
FBPA Giardia inh = Giardia lamblia aldolase inhibition; A8B2U2; purified Giardia FBPA; Potency, µM (highest dose often 59.6 µM), inactives show at the top dose activity, negative = inhibition, most hits filed as inhibitors; hit rate 0.71% among 290,000; further: potency means the concentration at half of the fitted maximal effect; nearly all actives have a fitted effect of over 55% in size
Target sequence (A8B2U2 whole entry, looked up): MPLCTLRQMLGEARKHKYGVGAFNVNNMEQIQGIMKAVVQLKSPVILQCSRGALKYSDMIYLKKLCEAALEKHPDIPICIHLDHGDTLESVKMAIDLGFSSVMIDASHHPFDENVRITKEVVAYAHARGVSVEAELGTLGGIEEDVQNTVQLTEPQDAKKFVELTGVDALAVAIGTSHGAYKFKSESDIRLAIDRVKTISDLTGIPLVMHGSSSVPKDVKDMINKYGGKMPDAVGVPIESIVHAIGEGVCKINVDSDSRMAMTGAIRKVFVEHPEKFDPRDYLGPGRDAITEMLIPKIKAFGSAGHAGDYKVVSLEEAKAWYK
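Giardia FBPA (40 nM reagent) was preincubated 10 min at RT with compound (up to 57.5 uM final), then substrate plus GAPDH/TPI/NAD/arsenate coupling system with diaphorase/resazurin was added; resorufin fluorescence (525/598 nm) was read after 20 min.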
HCV inhibitor = HCV inhibition. Huh7.5.1 HCVcc-Cre infection, luciferase reporter, 44 h. Potency, µM (top dose mostly 41.8 µM), for inactives: top-dose activity change, negative = inhibition, most hits filed as inhibitors. hit rate 3.4% among 340,000. AID 651820; further: potency means the concentration at half of the fitted maximal effect
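Cells (1,000/well) were plated 4 h before compound, then infected with HCVcc-Cre virus (~0.5 moi). After 44 h further culture, infection was read as luciferase luminescence following a 15 min substrate incubation at room temperature.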
Lassa entry inh = blocks Lassa virus binding to or entry into cells; Potency, µM (highest dose often 37.9 µM), inactives show top-dose activity change, negative = inhibition, actives largely listed as inhibitors; Lassa virus pseudotype entry inhibition, cell reporter; AID 540256; hit rate 1.2% among 300,000; calls by dose curve; tested in HEK293 cells; further: potency means the concentration at half of the fitted maximal effect; nearly all actives have a fitted effect of over 50% in size
FMDV antiviral = antivirals against foot and mouth disease virus. AID 1159524. hit rate 1.2% among 410,000. FMDV antiviral cell-based qHTS. Potency, µM (doses to about 57.9 µM), for inactives: at the top dose activity change, negative = inhibition, actives largely listed as inhibitors; calls by dose curve; tested in HEK293T cells; further: read-out not given here; potency means the concentration at half of the fitted maximal effect; nearly all actives have a fitted effect of over 45% in size
HCMV inh = blocks human cytomegalovirus replication; HFF cells, HCMV-luciferase reporter, 72 h; stronger effect = lower value; activity change, negative = inhibition, % at 57.5 µM; hit rate 4.5% among 410,000; in the data active means activity change below about -60%; inconclusive means no clear call, values can overlap the other calls; inactive means above about -39%
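Two-dose cell screen: HFF monolayers treated with compounds and infected with luciferase-expressing HCMV at 1 PFU/cell, 72 h at 37C, then lysed for luciferase measurement.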
Starred values were filed as active, the others as inactive; ? = inconclusive; . = not tested or not shown; [ ] = remark or other dose. Hits are enriched below; roughly 8.3% of the tested compounds scored in any of these assays. Unless noted, the call rests on the fitted dose curve; in most records, active means well fitted curve in the direction sought with a large enough effect; inconclusive means small, poorly fitted or top-dose-only effect, or another doubt; inactive means no such curve, though single readings can be large; an effect the other way counts as inactive or inconclusive. On the % scale 0 is the no-effect control and ±100 the full control effect.

SMILES	MARV entry inh	FBPA Giardia inh	HCV inhibitor	Lassa entry inh	FMDV antiviral	HCMV inh
O=C(COc1ccc(S(=O)(=O)NC2CCCCC2)cc1Cl)NCc1ccc2c(c1)OCO2	?	0%	?	-7%	26%	-12
Cc1ccc(C)c(CN2C(=O)c3ccccc3Sc3ccc(C(=O)N4CCC5(CC4)OCCO5)cc32)c1	.	.	.	?	-9%	-72*
O=C1NC(=S)N(c2ccccc2F)C(=O)/C1=C\c1cccs1	?	-5%	3%	8%	32µM*	-7
COc1ccc2[nH]cc(CCNc3ccnc(-c4ccc(N(C)C)cc4)n3)c2c1	.	-9%	.	.	?	.
O=C(N/N=C/c1ccccc1O)C(=O)N1CCCCCC1	-10%[46.1 µM]	.	-17%	?	47%	8
O=C(O)c1cccc(S(=O)(=O)Nc2ccc(S(=O)(=O)N3CCOCC3)cc2)c1	-3%[46.1 µM]	13%	17%	2%	-19%	-34
COc1cc2c(cc1NC(=S)Nc1cccc(C(F)(F)F)c1)oc1ccccc12	-24%	-9%	10µM*	-1%	-6%	-21
CCN(CC)c1cc(C)c2cc(NC(=O)c3ccccc3OC)ccc2n1	?	2%	10µM*	?	-15%	-60*
CCc1c(-c2ccc(OC)c(OC)c2)ncn1CCc1ccccc1OC	.	.	.	.	.	-28
CCCN1CCN(C(=O)C2CCN(c3nnc(C)c4c(C)n(-c5ccc(C)cc5)nc34)CC2)CC1	.	-3%	2.2µM*	.	-16%	?
Cc1ccc(Nc2nc(N)nc(CN3CCc4ccccc4C3)n2)cc1	?	-3%	?	23µM*	-17%	19
Cc1cc2c(=O)n(C)c(SCC(=O)Nc3ccccc3)nc2s1	23%[46.1 µM]	-1%	-19%	.	8%	-61*
Cc1ccn(CCC(=O)NCC2Cc3cc(Cl)cc(-c4ccc5[nH]ccc5c4)c3O2)n1 (centres undefined)	.	.	.	.	-2%	.
CC(C)=CCCC(C)=CCN1C(=O)[C@@]2(CC(C)=CC[C@@H](C)O2)c2c(Br)cccc21	0%[14.2 µM]	.	.	.	.	.
CCCCc1ncc(CN2CCC(CC3CCCCO3)(C(=O)OCC)CC2)[nH]1 (centres undefined)	?	4%	7%	26%[46.1 µM]	16%	-25
C=C(C(C)=O)C(O)c1cccc(Br)c1 (centres undefined)	.	-1%	.	.	.	.
CCCCN(CC)CCCNC(=O)c1ccc2c(c1)N(Cc1ccc(C)cc1)C(=O)c1ccccc1S2	.	.	.	?	?	-98*
CC1=NN(c2ccccc2)C(=O)/C1=C/N(C)C	32%[46.1 µM]	-28%	12%	24%[46.1 µM]	?	-29
CC(=O)Nc1cccc(NC(=O)c2cc(-c3cccnc3)nc3ccc(Br)cc23)c1	?	.	14µM*	-12%	0%	-28
Cc1ccccc1C(=O)c1cccn1CC(=O)NCCN1CCN(c2cccc(C)c2C)CC1	?	5%	11µM*	?	?	25
O=S(=O)(NC1=NCCC1)c1cccc(NS(=O)(=O)c2ccc(OC(F)(F)F)cc2)c1	-2%	10%	3%	-5%	46%	-28
Cc1ccc(C)c(CSc2cn(CCNC(=O)c3ccccc3F)c3ccccc23)c1	?	.	.	?	?	-27
O=c1ccc2cc(O[C@H]3OC(CO)C(O)C(O)C3O)c(O)cc2o1 (some centres undefined)	.	-2%	.	.	-7%	.
Cc1cc(Cl)c2oc(C(=O)NC3CCC(O)CC3)c(C)c2c1 (centres undefined)	.	-2%	14µM*	.	55%	-10
CN(C)c1cccc(C(=O)N[C@H]2CC[C@@]34CCCN3C(=O)CCC[C@H]4[C@H]2Cc2ccccc2)c1	.	.	.	.	.	-12
SMILES	MARV entry inh	FBPA Giardia inh	HCV inhibitor	Lassa entry inh	FMDV antiviral	HCMV inh
O=C(C(=O)N1CCC(Cc2ccccc2)CC1)c1ccccc1Br	.	.	.	.	-10%	-63*
CCOc1ccc(Sc2cc(C(=O)NCCc3ccc(OC)c(OC)c3)c3ccccc3n2)cc1	.	.	.	-8%[46.1 µM]	14µM*	-27
COc1cc(NC(=O)CSc2nc3ccccc3nc2Cc2ccc(Cl)cc2)cc(OC)c1	.	.	.	-16%[46.1 µM]	2.5µM*	0
COc1ccc(CCNC(=O)COC(=O)/C=C/c2ccc(OCC#N)c(OC)c2)cc1OC	-2%	5%	?	-7%	-19%	87
Oc1c(CN2CCOCC2)cc(COCc2ccccc2)c2cccnc12	?	-30%	?	?	-6%	-95*
O=C(Nc1ccc2nsnc2c1)c1ccc2c(c1)OCO2	?	-15%	2%	12µM*	-2%	140
COc1ccc(C(=O)Nc2ccc3nc4c(c(Nc5ccccc5OC)c3c2)CCCC4)c(OC)c1	2.5µM*	.	.	-4%[46.1 µM]	-6%	-9
Cc1ccc(C(=O)NNC(=S)NC(=O)c2ccccc2)cc1	-10%	.	?	?	-8%	-85*
COc1ccc(Cl)cc1CSc1n[nH]c(C)n1	16%	5%	-11%	19%	16%	-27
COc1ccc(C(=O)Nc2nnc(S(=O)(=O)N(C)c3ccc(C)cc3)s2)cc1	.	.	.	17%[46.1 µM]	23%	73
CN(C)c1nc(OCCNC(=O)Nc2ccccc2)nc(N(C)C)n1	-23%	-3%	-10%	-4%	-6%	-20
CC(=O)c1ccc2noc(-c3ccc(C)cc3)c2c1	.	-11%	11%	.	18%	16
COC(=O)CC1[C@@]2(C)C[C@]34OC5(C)OC6(C7CC(=O)OC(c8ccoc8)[C@]7(C)CCC6(O5)[C@]13C)C(OC(C)=O)[C@]4(OC(C)=O)C2OC(C)=O (some centres undefined)	.	0%	.	.	-7%	.
COc1ccc(NC(=O)CSc2nc(=O)n(CCN3CCOCC3)c3c2CCC3)cc1	0%	.	?	1%	-8%	-33
